Laboratory results: PubChem BioAssay AID1159580 (chemical genetic matrix, 2015)
The whole screen tested about 5,500 compounds, of which about 2,000 (36%) were called active. Roughly 18% stayed inconclusive and do not appear here. Cut-off read from the data, not from the text of the source: active = normalized growth mostly below about 0.91 (no sharp cut-off); inconclusive = no clear call, values can overlap the other calls; inactive = mostly above about 0.92. This is one part of the list.

Assay: chemical genetic growth profiling, strain panel (AID 1159580);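 note: tested at 20 µM; growth read once vehicle control cultures reached saturation at 30 °C; 1 = growth at the plate median or of vehicle wells; lower values mean less growth of the strain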
Conditions: S. cerevisiae deletion strains, growth OD
[1] = locus YAL040C, strain CLN3, stronger effect = lower value
[2] = locus YCL061C, strain MRC1 (second series), stronger effect = lower value
[3] = locus YDR150W, strain NUM1, stronger effect = lower value
[4] = locus YDR363W, strain ESC2, stronger effect = lower value
[5] = locus YER002W, strain NOP16, stronger effect = lower value
[6] = locus YGR078C, strain PAC10, stronger effect = lower value
[7] = locus YJR075W, strain HOC1, stronger effect = lower value
[8] = locus YMR263W, strain SAP30, stronger effect = lower value
[9] = locus YNL128W, strain TEP1, stronger effect = lower value
[10] = locus YNL153C, strain GIM3, stronger effect = lower value
[11] = locus YNL175C, strain NOP13, stronger effect = lower value
[12] = locus YNL197C, strain WHI3, stronger effect = lower value
[13] = locus YNL224C, strain SQS1, stronger effect = lower value
[14] = locus YNL322C, strain KRE1, stronger effect = lower value
[15] = locus YOR083W, strain WHI5 (second series), stronger effect = lower value
[16] = locus YHR030C, strain SLT2, stronger effect = lower value
[17] = locus YHR079C, strain IRE1, stronger effect = lower value
[18] = locus YJL095W, strain BCK1, stronger effect = lower value
[19] = locus YJR066W, strain TOR1, stronger effect = lower value
[20] = locus YLR113W, strain HOG1, stronger effect = lower value
[21] = locus YNL183C, strain NPR1, stronger effect = lower value
[22] = locus YOR231W, strain MKK1, stronger effect = lower value
[23] = locus YPL256C, strain CLN2, stronger effect = lower value
[24] = locus YMR307W, strain GAS1, stronger effect = lower value

Measured: normalized growth

Cc1ccc2c(c1)C(N1CCN(C)CC1)=Nc1cccnc1N2
inactive: [1] 0.99 | [2] 0.989 | [3] 0.986 | [4] 1.02 | [5] 1 | [6] 0.983 | [7] 1 | [8] 0.982 | [9] 1.09 | [10] 0.998 | [11] 0.997 | [12] 0.988 | [13] 1.01 | [14] 0.988 | [15] 0.991

Cc1cc2c(s1)Nc1ccccc1N=C2N1CCN(C)CC1
inactive: [16] 0.975 | [17] 0.976 | [18] 1.01 | [19] 0.944 | [20] 1.05 | [21] 0.969 | [22] 1 | [23] 1.03

COCC1=C(C(=O)OC(C)OC(=O)OC(C)C)N2C(=O)[C@@H](NC(=O)/C(=N\OC)c3csc(N)n3)[C@H]2SC1 (stereo partly specified)
inactive: locus YAL021C, strain ccr4, stronger effect = lower value 0.98 | locus YAL026C, strain drs2, stronger effect = lower value 0.967 | locus YAL030W, strain snc1, stronger effect = lower value 0.982 | locus YBL061C, strain skt5, stronger effect = lower value 0.968 | locus YBR009C, strain hhf1, stronger effect = lower value 0.96 | locus YBR023C, strain chs3, stronger effect = lower value 0.982 | locus YBR171W, strain sec66, stronger effect = lower value 0.968 | locus YBR231C, strain swc5, stronger effect = lower value 0.967 | locus YBR279W, strain paf1, stronger effect = lower value 0.98 | locus YCL011C, strain gbp2, stronger effect = lower value 0.973 | locus YCL016C, strain dcc1, stronger effect = lower value 0.982 | locus YCL061C, strain MRC1, stronger effect = lower value 0.981 | locus YCL069W, strain vba3, stronger effect = lower value 0.976 | locus YCR088W, strain abp1, stronger effect = lower value 0.97 | locus YDL005C, strain med2, stronger effect = lower value 0.966 | locus YDL040C, strain nat1, stronger effect = lower value 0.977 | locus YDR001C, strain nth1, stronger effect = lower value 0.97 | locus YDR069C, strain doa4, stronger effect = lower value 0.971 | locus YDR137W, strain rgp1, stronger effect = lower value 0.93 | locus YDR159W, strain sac3, stronger effect = lower value 0.95 | locus YDR195W, strain ref2 0.927 | locus YDR297W, strain sur2, stronger effect = lower value 0.979 | locus YDR334W, strain swr1, stronger effect = lower value 0.976 | locus YDR335W, strain msn5, stronger effect = lower value 0.987 | locus YDR392W, strain spt3, stronger effect = lower value 0.919 | locus YEL003W, strain gim4, stronger effect = lower value 0.984 | locus YEL037C, strain rad23, stronger effect = lower value 0.969 | locus YEL061C, strain CIN8 (second series), stronger effect = lower value 0.971 | locus YER015W, strain faa2, stronger effect = lower value 0.98 | locus YER016W, strain bim1, stronger effect = lower value 0.98 | locus YER111C, strain swi4, stronger effect = lower value 0.972 | locus YER155C, strain BEM2 (second series), stronger effect = lower value 0.972 | locus YFR010W, strain ubp6, stronger effect = lower value 0.964 | locus YGL167C, strain pmr1, stronger effect = lower value 0.967 | locus YGL173C, strain kem1, stronger effect = lower value 0.968 | locus YGL227W, strain vid30, stronger effect = lower value 0.96 | locus YGL240W, strain doc1, stronger effect = lower value 0.981 | locus YGL253W, strain hxk2, stronger effect = lower value 0.986 | locus YHR013C, strain ard1, stronger effect = lower value 0.976 | locus YHR027C, strain rpn1, stronger effect = lower value 0.985 | [16] 0.968 | [17] 0.999 | locus YHR142W, strain chs7, stronger effect = lower value 0.982 | locus YJL092W, strain hpr5, stronger effect = lower value 0.972 | locus YJL095W, strain BCK1 (second series), stronger effect = lower value 0.989 | [18] 0.977 | locus YJL115W, strain asf1, stronger effect = lower value 0.966 | locus YJL129C, strain trk1, stronger effect = lower value 0.974 | locus YJL154C, strain vps35, stronger effect = lower value 0.976 | locus YJL164C, strain tpk1, stronger effect = lower value 0.998 | locus YJL166W, strain qcr8, stronger effect = lower value 0.998 | locus YJL187C, strain SWE1, stronger effect = lower value 0.982 | [19] 0.927 | locus YKL160W, strain elf1, stronger effect = lower value 0.994 | locus YKR026C, strain gcn3, stronger effect = lower value 0.962 | locus YKR091W, strain srl3, stronger effect = lower value 0.981 | locus YLL001W, strain dnm1, stronger effect = lower value 0.976 | locus YLL026W, stronger effect = lower value 0.971 | locus YLL041C, strain sdh2, stronger effect = lower value 0.992 | locus YLR027C, strain aat2, stronger effect = lower value 0.979 | [20] 0.943 | locus YLR221C, strain rsa3, stronger effect = lower value 0.997 | locus YLR258W, strain gsy2, stronger effect = lower value 0.978 | locus YLR262C, strain YPT6 (second series), stronger effect = lower value 0.987 | locus YLR320W, strain mms22, stronger effect = lower value 0.983 | locus YLR342W, strain FKS1, stronger effect = lower value 0.973 | locus YLR357W, strain rsc2, stronger effect = lower value 0.929 | locus YLR370C, strain arc18, stronger effect = lower value 0.956 | locus YLR384C, strain iki3, stronger effect = lower value 0.976 | locus YML120C, strain ndi1, stronger effect = lower value 0.967 | locus YMR058W, strain fet3, stronger effect = lower value 0.981 | locus YMR125W, strain sto1, stronger effect = lower value 0.926 | locus YMR129W, stronger effect = lower value 0.97 | locus YMR205C, strain PFK2, stronger effect = lower value 0.937 | locus YMR231W, strain pep5, stronger effect = lower value 0.967 | locus YNL071W, strain lat1, stronger effect = lower value 0.986 | [21] 0.945 | locus YNL209W, strain ssb2, stronger effect = lower value 0.986 | locus YNL248C, strain rpa49, stronger effect = lower value 0.99 | locus YNL322C, strain KRE1 (second series), stronger effect = lower value 0.982 | locus YNR049C, strain mso1, stronger effect = lower value 0.98 | locus YOR001W, strain rrp6, stronger effect = lower value 0.978 | locus YOR070C, strain gyp1, stronger effect = lower value 0.976 | locus YOR080W, strain dia2, stronger effect = lower value 0.967 | locus YOR083W, strain WHI5, stronger effect = lower value 0.993 | locus YOR106W, strain vam3, stronger effect = lower value 0.983 | [22] 0.973 | locus YOR265W, strain rbl2, stronger effect = lower value 0.982 | locus YOR270C, strain vph1, stronger effect = lower value 0.951 | locus YOR290C, strain snf2, stronger effect = lower value 0.962 | locus YPL051W, strain arl3, stronger effect = lower value 0.994 | locus YPL078C, strain atp4, stronger effect = lower value 0.986 | locus YPL106C, strain sse1, stronger effect = lower value 0.982 | locus YPL240C, strain hsp82, stronger effect = lower value 0.99 | [23] 0.974

CCCN1CCCC2Cc3[nH]ncc3CC21 (stereo unspecified)
inactive: [1] 0.972 | [2] 1 | [3] 0.995 | [4] 1.02 | [5] 0.992 | [6] 0.997 | locus YGR229C, strain SMI1, stronger effect = lower value 0.989 | [7] 1 | [8] 0.997 | [24] 0.992 | [9] 0.989 | [10] 1.1 | [11] 0.994 | [12] 0.992 | [13] 0.98 | [14] 1.02 | [15] 0.986 | locus YPL241C, strain CIN2, stronger effect = lower value 1

CC(C)NP(=O)(NC(C)C)OP(=O)(NC(C)C)NC(C)C
inactive: [1] 0.983 | [2] 1 | [4] 0.998 | [5] 0.995 | [6] 0.991 | [7] 1.01 | [8] 0.991 | [24] 0.995 | [9] 0.99 | [11] 0.991 | [12] 0.995 | [13] 0.991 | [14] 1.01 | [15] 0.991 | locus YPL055C, strain LGE1, stronger effect = lower value 1.01
